Screen size: about 360,000 compounds; about 2,600 (0.72%) were called active. The entries come from a sample that favours actives as a whole. Unmarked numbers belong to inactive results.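 Rule for the calls: active = inhibition of the luminescence signal of 40% or more relative to plate controls, in a single-dose primary screen at 18.75 µM; inactive = the rest.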
Test: HIF-2a reporter inhibitors, primary screen, luminescence, 786-0 RCC cells (AID 624352)
Conditions: 786-0 RCC cells HIF-2a reporter, luciferase luminescence, overnight; at 18.8 µM; stronger effect = higher value

| SMILES | inhibition |
| --- | --- |
| CN(C)C(=O)c1cccc(-c2cnc3c(NC=O)cc(-c4ccc(F)cc4)cn23)c1 | 9.01% |
| O=C(CN1C(=O)c2ccccc2S1(=O)=O)N1CCc2ccccc21 | 82.3% (active) |
| CC(=O)NC1=NN(C(C)=O)C(C)(c2ccc(Cl)s2)S1 (stereo unspecified) | 14.9% |
| Cc1ccc(Cl)c(OCC(=O)NN2CCN(C)CC2)c1 | 13.6% |
| O=C(Nc1ccccc1)c1nnsc1S(=O)(=O)c1ccc(Cl)cc1 | 55.9% (active) |
| CCc1ccccc1N(CC(=O)NCCSCc1ccco1)S(C)(=O)=O | 11.4% |
| COc1cccc(CNC(=O)C2CCCN(c3ncnc4c3nc3n4CCCCC3)C2)c1 (stereo unspecified) | 0.819% |
| C[C@H](O)[C@@H]1C(=O)N2CCc3ccc(N4CCOCC4)cc3[C@@H]2C[C@@H]1N(C)C(=O)C(C)(C)C | -9.89% |
| COc1cc(OC)c(NS(=O)(=O)c2cn(C)cn2)cc1Cl | 6.21% |
| O=C(O)CCn1c(O)c(C=C2N=c3ccccc3=N2)sc1=S | 48.3% (active) |
| Cc1[nH]c2ccccc2c1C(=O)c1cc([C@H](NC(=O)OC(C)(C)C)C(C)C)sc1N | 2.29% |
| COc1ccc(S(=O)(=O)N2CCN(C(=O)NC3CCCCC3)CC2)cc1 | 12.4% |
| COC(=O)c1ccc(COc2ccc(/C=C/C(=O)c3ccc(OC)c(CSCC(=O)O)c3)cc2OC)cc1 | -5.92% |
| Cc1nc(C(=O)N2CCCC(C(=O)c3ccc(Cl)cc3)C2)cs1 (stereo unspecified) | 3.92% |
| CC(=O)Nc1c(-c2ccc(C)cc2)nc2ccc(Cl)cn12 | 4.44% |
| NC1=CC(=O)C(=O)c2cccnc21 | 54.7% (active) |
| O=S(=O)([N-]c1nc2ccccc2nc1-[n+]1ccc(Cc2ccccc2)cc1)c1ccc(Br)s1 | 52.2% (active) |
| C/C(=C\C(=O)c1ccccc1)Nc1cccc(O)c1 | -359% |
| O=C(/C=C(O)/C=C/c1ccc(O)cc1)/C=C/c1ccc(O)cc1 | -18.9% |
| c1ccc(-c2cnc(CN3CCN(c4ccccc4)CC3)o2)cc1 | -16.5% |
| O=C(CCCN1C(=O)/C(=C\c2ccco2)SC1=S)Nc1cccc2ccccc12 | 56.3% (active) |
| C=CCOc1ccccc1CNn1c(C)n[nH]c1=S | 21.3% |
| CCC(C)Cn1c(O)cc2nn(-c3nc4ccccc4s3)c(=O)c-2c1C (stereo unspecified) | 80.9% (active) |

| SMILES | inhibition |
| --- | --- |
| CC(NS(=O)(=O)c1ccccc1)c1n[nH]c(=S)n1-c1ccccc1 (stereo unspecified) | 16.8% |
| O=C(NNC(=S)NCCCN1CCOCC1)c1ccncc1 | 9.32% |
| O=C(C1=C[C@H](c2coc3ccccc3c2=O)C[C@H](OCc2ccc(CO)cc2)O1)N1CCN(Cc2ccccc2)CC1 | 25% |
| COc1cc(/C=C(/NC(=O)c2ccc(Cl)cc2Cl)C(=O)O)cc(OC)c1OC | 12.9% |
| OC(c1cc(Cl)cc(Cl)c1)c1ncc(-c2ccccc2C(F)(F)F)[nH]1 (stereo unspecified) | 14.7% |
| CCN1CCN(CCNC(=O)c2ccc3c(c2)NC(=O)/C(=C\c2cccc(Cl)c2)S3)CC1 | 90.6% (active) |
| CC(NC(=O)CC1SC(N)=NC1=O)c1ccccc1 (stereo unspecified) | 6.27% |
| CC(=O)OCc1cc(=O)n(C)c(=O)n1C | -10.8% |
| Cc1ccc(CNC(=O)COc2ccc(S(=O)(=O)NC(C)C)cc2)cc1 | -0.52% |
| CC(C)(C)C1CCC(C(=O)Nc2cccnc2)CC1 (stereo unspecified) | 10% |
| CCOC(=O)N1CCC(=NNC(N)=O)CC1 | 9.05% |
| CSc1ccccc1NC(=O)Cc1ccc(Br)cc1 | -11.3% |
| Cc1ccc2c(c1)N(CC(=O)N1CCOCC1)C(=O)CO2 | 7.44% |
| Cc1ccc(C2=NN(C(=O)CSc3nc(N)cc(N)n3)C(c3ccco3)C2)cc1 (stereo unspecified) | 24.9% |
| Cc1sc(NC(=S)NC(=O)c2cccs2)nc1-c1ccc(CC(C)C)cc1 | -5.06% |
| CCN(C(=O)COC(=O)c1c(NC(C)=O)sc(C)c1C)C1CCS(=O)(=O)C1 (stereo unspecified) | 12.6% |
| O=C(CN1CCN(c2ccccn2)CC1)NCc1cccs1 | 4.32% |
| Nc1c(-c2cccc(Cl)c2)cnn1-c1cccc([N+](=O)[O-])c1 | -139% |
| CCN(C(=O)CSc1nnnn1-c1ccccc1OC)C1CCS(=O)(=O)C1 (stereo unspecified) | -1.01% |
| O=C1C=CC(=O)N1c1ccc(N2CCCCC2)cc1 | 69.5% (active) |
| CC(=O)Nc1ccc(/C(C)=N/NC(=O)CN(c2ccccc2Br)S(C)(=O)=O)cc1 | 1.74% |
| COc1ccc(-c2nc3ccc(Br)cn3c2Cc2ccc(C)cc2)cc1OC | -137% |
| O=C(Nc1ccc(OCC(=O)N2CCOCC2)cc1)c1cc(F)c(F)cc1Cl | -39.3% |
